The values below come from PubChem BioAssay (NCI).

Compounds without any hit were thinned out: in the full panel of roughly 83,000, 20% have a hit.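 Single-concentration screen, 48 h exposure, 96-well plates. Endpoint: percent growth. Below 10 = active.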 Values without a mark were called inactive. Calls of active or inactive are those of the source.

Test in all cases: NCI-60 one-dose screen, 48 h (100 = growth as untreated, 0 = no growth, -100 = all killed)
The test system of one assay is SK-MEL-2 melanoma. The following applies: 10 µM unless noted.
A further assay has as its system SN12C renal. Conditions: 10 µM unless noted.
The next assay concerns UO-31 renal. Conditions: 10 µM unless noted.
For the next assay, the system named is TK-10 renal. Conditions: 10 µM unless noted.
The next assay concerns ACHN renal. Conditions: 10 µM unless noted.
In a further assay the test system is CAKI-1 renal. Conditions: 10 µM unless noted.
The next assay deals with A498 renal. The following applies: 10 µM.
The subject of a further assay is HL-60(TB) leukemia. The following applies: 10 µM unless noted.
A further assay concerns CCRF-CEM leukemia. The following applies: 10 µM unless noted.
Another assay deals with MOLT-4 leukemia. The following applies: 10 µM unless noted.
A further assay has as its system SR leukemia. The following applies: 10 µM unless noted.
The next assay has as its system RPMI-8226 leukemia. Conditions: 10 µM unless noted.
The test system of the next assay is OVCAR-8 ovarian. Conditions: 10 µM unless noted.
The subject of another assay is OVCAR-5 ovarian. The following applies: 10 µM unless noted.
Another assay deals with OVCAR-4 ovarian. Conditions: 10 µM unless noted.
Another assay concerns SK-OV-3 ovarian. The following applies: 10 µM unless noted.
A further assay concerns IGROV1 ovarian. The following applies: 10 µM unless noted.
The subject of a further assay is OVCAR-3 ovarian. The following applies: 10 µM unless noted.
For another assay, the system named is HS 578T breast. Conditions: 10 µM unless noted.

Consider `CC(=O)OC1CCC2C3CCC4=C/C(=N/OC(=O)c5ccc(N(CCCl)CCCl)cc5)CCC4(C)C3CC(C)C12` (stereo not drawn), for which the growth in the assay with SK-MEL-2 melanoma was 104%; in the assay on SN12C renal, 72.6%; with UO-31 renal it was -32% (active); with TK-10 renal it was 92.6%; in the assay with ACHN renal, 58.1%; in the assay with CAKI-1 renal it was 73.9%. For the same compound, the growth in the assay with A498 renal is 63.3%; in the assay with HL-60(TB) leukemia, 33.7%; in the assay on CCRF-CEM leukemia it was 14.8%; in the assay with MOLT-4 leukemia, 57.7%; in the assay with SR leukemia, -7.87% (active); in the assay with RPMI-8226 leukemia, 70.8%. Further, the growth in the assay with OVCAR-8 ovarian is 54.5%; in the assay with OVCAR-5 ovarian, 101%; in the assay with OVCAR-4 ovarian, 72%; in the assay with SK-OV-3 ovarian, 114%; in the assay on IGROV1 ovarian it was -59.1% (active); in the assay with OVCAR-3 ovarian, 59.7%. The growth in the assay with HS 578T breast is 26.3%.

As for `Nc1ccc(OCCNS(=O)(=O)c2cccc(S(=O)(=O)F)c2)c(Cl)c1`, the growth with SK-MEL-2 melanoma is 88.9%; in the assay with SN12C renal, 102%; with UO-31 renal it was -13.3% (active); in the assay with TK-10 renal, 102%; in the assay on ACHN renal, 96.2%; in the assay on CAKI-1 renal, 86.8%. The growth is 70.8% with A498 renal; 98.1% with HL-60(TB) leukemia; 93.5% with CCRF-CEM leukemia; 76.2% in the assay with MOLT-4 leukemia; 93.3% with SR leukemia; 80.4% in the assay on RPMI-8226 leukemia. Moreover, the growth in the assay on OVCAR-8 ovarian is 115%; in the assay on OVCAR-5 ovarian it was 102%; in the assay on OVCAR-4 ovarian it was 64.1%; with SK-OV-3 ovarian it was 87.1%; with IGROV1 ovarian, 97.3%; with OVCAR-3 ovarian, 110%. For the same compound, the growth with HS 578T breast is 93.6%.

With `OCCNC(Cc1ccccc1)c1ccc2c(c1)OCO2` (stereo not drawn), the growth is 72.2% in the assay with SK-MEL-2 melanoma; 98.8% with SN12C renal; 78.9% in the assay with UO-31 renal; 73.2% with TK-10 renal; 106% in the assay with ACHN renal; 97.1% in the assay on CAKI-1 renal. Further, the growth in the assay with A498 renal is 86.5%; in the assay on HL-60(TB) leukemia, 79.6%; in the assay on CCRF-CEM leukemia, 111%; in the assay on MOLT-4 leukemia it was 82.6%; in the assay with SR leukemia it was 99.1%; with RPMI-8226 leukemia it was 102%. In addition, the growth with OVCAR-8 ovarian was 98.7%; in the assay with OVCAR-5 ovarian, 105%; in the assay on OVCAR-4 ovarian, 117%; with SK-OV-3 ovarian, 74.7%; in the assay with IGROV1 ovarian, 107%; in the assay with OVCAR-3 ovarian it was 100%. Further, the growth in the assay with HS 578T breast is 103%.

On to `O=C1CN=C(c2ccc(Cl)cc2)c2sccc2N1`, for which the growth with SK-MEL-2 melanoma is 107%; in the assay with SN12C renal, 96.2%; with UO-31 renal, 84.6%; in the assay with TK-10 renal, 99.7%; in the assay on ACHN renal it was 104%; with CAKI-1 renal it was 97.9%. In addition, the growth in the assay with A498 renal is 102%; with HL-60(TB) leukemia, 98.3%; with CCRF-CEM leukemia, 97.4%; with MOLT-4 leukemia, 95.6%; with SR leukemia, 87.1%; in the assay with RPMI-8226 leukemia, 97.7%. In addition, the growth in the assay with OVCAR-8 ovarian was 101%; in the assay on OVCAR-5 ovarian it was 104%; in the assay on OVCAR-4 ovarian, 102%; in the assay on SK-OV-3 ovarian, 113%; with IGROV1 ovarian it was 108%; with OVCAR-3 ovarian, 109%.

As to `O=C1C=C(N2C3C4CCC(C4)C32)C(=O)C=C1c1ccccc1` (stereo not drawn), the growth is 87.8% with SK-MEL-2 melanoma; 93.8% in the assay with SN12C renal; 90.8% in the assay with UO-31 renal; 142% in the assay with TK-10 renal; 73.4% with ACHN renal; 58% in the assay on CAKI-1 renal. For the same compound, the growth in the assay with A498 renal is 49.3%; with HL-60(TB) leukemia it was 44.8%; in the assay with CCRF-CEM leukemia, 0.362% (active); with MOLT-4 leukemia it was 2.18% (active); in the assay on SR leukemia, 0.878% (active); in the assay on RPMI-8226 leukemia it was 53.1%. Moreover, the growth is 72.4% with OVCAR-8 ovarian; 102% in the assay on OVCAR-5 ovarian; 48% in the assay with OVCAR-4 ovarian; 88.9% in the assay on SK-OV-3 ovarian; 74.5% in the assay on OVCAR-3 ovarian; 102% in the assay with HS 578T breast.

In the case of `NC(=O)C(Br)c1ccccc1` (stereo not drawn), the growth with SK-MEL-2 melanoma was 83.9%; in the assay on SN12C renal it was 88.7%; in the assay with UO-31 renal, 102%; in the assay with TK-10 renal, 91.2%; with ACHN renal it was 87.2%; in the assay with CAKI-1 renal, -46% (active). Further, the growth in the assay with A498 renal is 87.4%; in the assay with HL-60(TB) leukemia it was 97.7%; in the assay with CCRF-CEM leukemia, 60.6%; in the assay with MOLT-4 leukemia, 74.2%; in the assay with SR leukemia, 46.1%; in the assay with RPMI-8226 leukemia, 96.6%. The growth is 90.8% in the assay on OVCAR-8 ovarian; 114% with OVCAR-5 ovarian; 89.6% in the assay on OVCAR-4 ovarian; 117% in the assay with SK-OV-3 ovarian; 80.3% with IGROV1 ovarian; 91.9% in the assay with OVCAR-3 ovarian. Further, the growth in the assay with HS 578T breast is 103%.

Regarding `CC(C)=CCC/C(C)=C/C=N\N=C(/N)N[N+](=O)[O-]`, the growth with SK-MEL-2 melanoma is 92.9%; in the assay on SN12C renal, 100%; with UO-31 renal, 69.7%; with TK-10 renal it was 87.4%; in the assay with ACHN renal it was 109%; in the assay with CAKI-1 renal it was 84.9%. Moreover, the growth with A498 renal was 83.9%; in the assay with HL-60(TB) leukemia, 113%; in the assay on CCRF-CEM leukemia it was 93.3%; with MOLT-4 leukemia, 90.9%; with SR leukemia, 83.6%; in the assay on OVCAR-8 ovarian, 104%. Besides, the growth is 103% with OVCAR-5 ovarian; 93.4% in the assay on OVCAR-4 ovarian; 98.9% in the assay on SK-OV-3 ovarian; 99.5% in the assay on IGROV1 ovarian; 101% with OVCAR-3 ovarian; 99.8% with HS 578T breast.

Take `C[N+](C)(C)Cc1cc(Cl)ccc1O`: the growth with SK-MEL-2 melanoma was 99.7%; in the assay with SN12C renal, 106%; with UO-31 renal, 90.8%; in the assay with TK-10 renal it was 110%; in the assay on ACHN renal, 95.9%; in the assay on CAKI-1 renal, 106%. Further, the growth in the assay with A498 renal was 90.1%; in the assay on HL-60(TB) leukemia, 87.4%; in the assay on CCRF-CEM leukemia it was 8.41% (active); in the assay on MOLT-4 leukemia, 96.9%; in the assay with SR leukemia, 104%; in the assay on RPMI-8226 leukemia, 76.3%. Also, the growth in the assay with OVCAR-5 ovarian was 101%; in the assay with OVCAR-4 ovarian, 92.8%; in the assay with SK-OV-3 ovarian it was 110%; with IGROV1 ovarian, 95.1%; with OVCAR-3 ovarian, 109%; in the assay with HS 578T breast, 103%.
